# Reference: PubChem BioAssay (EPA / NIEHS)
# The source made the active and inactive calls. The calls were made as follows: active = hit-call score of the fitted dose curve at least 0.9, where 1 is the maximum; inactive = score below 0.9.
# Assay: ATG_Oct_MLP_CIS: Attagene CIS-FACTORIAL HepG2 Assay for human Octamer-Binding Transcription Factor (Oct) (AID 2282993)
# Conditions: HepG2 Attagene cis-factorial Oct reporter, mRNA; actives raise or lower the signal
# Experimental: ATG_CIS is a cell-based, multiplexed-readout assay that uses HepG2, a human liver cell line, with measurements taken at 24 hours after chemical dosing in a 24-well plate.ATG_Oct_MLP_CIS is one of 52 assay component(s) measured or calculated from the ATG_CIS assay. It is designed to make measurements of mRNA induction, a form of inducible reporter, as detected with fluorescence intensity signals by Reverse transcription polymerase chain reaction (RT-PCR) and Capillary electrophoresis technology.Data from the assay component ATG_Oct_MLP_CIS was analyzed into 1 assay endpoint. This assay endpoint, ATG_Oct_MLP_CIS, was analyzed with bidirectional fitting relative to DMSO as the negative control and baseline of activity. Using a type of inducible reporter, measures of mRNA for gain or loss-of-signal activity can be used to understand the reporter gene at the transcription factor-level as they relate to the gene POU2F1. Furthermore, this assay endpoint can be referred to as a primary readout, because this assay has produced multiple assay endpoints where this one serves a reporter gene function. To generalize the intended target to other relatable targets, this assay endpoint is annotated to the dna binding intended target family, where the subfamily is POU domain protein.
# Human liver HepG2 cells are transiently transfected with multiple reporter transcription units (MRTUs) in 6-well plates using FuGene 6 reagent (Roche; 3 ml FuGene/1 mg DNA). The MRTU constructs are regulated by a cis-regulating element (promoter). […] A major difference between the CIS and TRANS system is that in CIS activities of endogenous TFs are measured, whereas the TRANS assay evaluates changes in activities of exogenous, chimeric NR-Gal4 proteins. […] At the end of 24 hour incubation, total RNA was isolated using TriZol reagent (Invitrogen). The isolated RNA is then reverse-transcribed using oligo(dT) primer and Mo-MLV reverse transcriptase (Invitrogen) with DNAse I (Ambion) treatment for 30 min. The one-tenth of the produced cDNA was amplified by PCR using Taq DNA polymerase (Invitrogen) and two reporter sequence-specific primers. The PCR products were fluorescently labeled by primer extension with 6-arboxyfluorescein (6-FAM) 5'-labeled reporter sequence-specific primer (2 min at 95 C, 20 s at 68 C and 10 min at 72 C) and these products were digested with 5U of HpaI (New England Biolabs) for 2h at 37 C. The fragments were purified using Qiaquick PCR columns (Qiagen), analyzed on an ABI 3130xL genetic analyzer (Applied Biosystems) with peak positions identified by using a set of X-rhodamine (ROX)-labeled MapMarker1000 molecular weight standards (BioVentures). The raw capillary electrophoresis data was processed using Attagraph software (Attagene).
SMILES,outcome,AC50
COC(=O)CC(=O)OC,inactive,–
O=c1n(CC2CO2)c(=O)n(CC2CO2)c(=O)n1CC1CO1 (stereo not given),–,48.5 µM (active)
CC(=O)OCCC(C)C,inactive,–
Cn1c(=O)c2c(ncn2C)n(C)c1=O,inactive,–
C1N2CN3CN1CN(C2)C3,inactive,–
Cc1ccc(O)cc1,inactive,–
Cc1[nH]cnc1C[C@H]1CCc2c(C)c3ccccc3n2C1=O,–,21 µM (active)
CC(O)CN(CCN(CC(C)O)CC(C)O)CC(C)O (stereo not given),inactive,–
Cc1ccc(N)cc1O,inactive,–
Nc1ccc(Nc2ccccc2)cc1,–,32 µM (active)
Cn1cnc([N+](=O)[O-])c1Sc1ncnc2nc[nH]c12,inactive,–
O=C(O)c1cc(N=Nc2ccc(S(=O)(=O)Nc3ccccn3)cc2)ccc1O,inactive,–
O=C1CCCCCN1,inactive,–
COc1ccc2sc(C(=O)Nc3nnn[nH]3)c(OC(C)C)c2c1,–,155 µM (active)
O=c1[nH]c2ccc(S(=O)CCN3CCC(Cc4ccc(F)cc4)CC3)cc2o1 (stereo not given),–,64.9 µM (active)
CC(C)(O)c1coc(S(=O)(=O)NC(=O)Nc2c3c(cc4c2CCC4)CCC3)c1,inactive,–
Cc1ccc(C)c(O)c1,inactive,–
CCNc1ccccc1,inactive,–
O=C(NS(=O)(=O)/C=C/c1ccccc1)c1ccc(F)cc1Cl,inactive,–
O=C1OC(=O)C2C3C=CC(C3)C12 (stereo not given),inactive,–

SMILES,outcome,AC50
CCN(C(=O)c1cc(C)cc(OC[C@H](C)Nc2ccncc2)c1)C(C)C,inactive,–
CCOC(=O)c1ccc(C2CCC(NC[C@H](O)COc3ccc(O)c(NS(C)(=O)=O)c3)CC2)cc1 (stereo not given in full),–,49.2 µM (active)
NC(=O)NO,inactive,–
CC(=O)c1ccc2c(c1)[C@H](NC(=O)c1ccc(F)cc1)[C@@H](O)C(C)(C)O2,inactive,–
COc1ccc(-n2nc(C(F)F)cc2-c2ccc(S(C)=O)cc2)cc1 (stereo not given),inactive,–
CCCC(=O)OCC,inactive,–
CCOc1cccc(-n2cc(C(=O)N3CCN(c4cc(C(=O)O)c5ccccc5c4)CC3)nc2-c2ccc(C)cc2)c1,–,25.4 µM (active)
Cc1c(-c2cccnc2)c2ccccc2n1CCCCC(=O)O,inactive,–
Cn1c(=O)cc(Oc2ccc(F)cc2F)c2cnc(NCC(C)(C)O)nc21,inactive,–
CCCCC(CC)COC(=O)c1ccc(C(=O)OCC(CC)CCCC)cc1 (stereo not given),inactive,–
CCOC(=O)CC(CC(=O)OCC)(OC(C)=O)C(=O)OCC,inactive,–
CNS(=O)(=O)c1cc(C(=O)N2CCC(CCN3C4CCC3CC(n3c(C)nc5ccccc53)C4)(c3cccc(F)c3)CC2)c(Cl)cc1F (stereo not given),inactive,–
COCCOCCOCCOC,inactive,–
Oc1ccc2c(c1)-c1ccccc1C2,–,32.6 µM (active)
COC(=O)c1c(Cl)c(Cl)c(C(=O)OC)c(Cl)c1Cl,inactive,–
CC(C)CCCCCCOC(=O)c1ccc(C(=O)OCCCCCCC(C)C)c(C(=O)OCCCCCCC(C)C)c1,inactive,–
CCc1cc(SCc2sc(-c3ccc(C(F)(F)F)cc3)nc2CN2CCN(c3ccc(OC)cc3)CC2)ccc1OCC(=O)O,–,8.42 µM (active)
COc1cccc(-c2ccc(/C=C\CN3CCCCCC3)cc2Cl)c1,–,11 µM (active)
CC(C)=CCCC(C)CCO (stereo not given),inactive,–
O=C1CCC(N2C(=O)c3ccccc3C2=O)C(=O)N1 (stereo not given),inactive,–
